Reference: PubChem BioAssay
Values without a mark were called inactive. A call without a number means that no potency is given here. For part of these data: Potency and affinity values are given separately. The source made the active and inactive calls. Unless noted, how the calls were made is not given here.

Legend:
[1] = antimalarial activity against Dd2 strain (AID 2302;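 active means growth inhibition above 50% at the single 2 µM test dose, taken to imply half-maximal potency below 2 µM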); settings: P. falciparum Dd2 in RBCs, LDH growth readout, 72 h; at 2 µM; active compounds read high
[2] = human hepatoma cell viability loss – ATP luminescence, cytotoxicity control for P. falciparum antimalarial project, primary screen (AID 2303;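 active means inhibition above 50%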); settings: HepG2 viability, 24-48 h, at 10 µM, active compounds read high
[3] = biological target: L-lactate dehydrogenase (Plasmodium falciparum (isolate CDC / Honduras)) (UniProt Q27743); test: PfLDH activity inhibition – cell lysate, 3D7 strain, counter-screen for P. falciparum growth inhibition project (AID 2304); settings: P. falciparum 3D7 crude extract, LDH APAD/NBT absorbance; at 2 µM; active compounds read high
[4] = inhibition of 3D7 malaria parasite growth – strain 3D7 (AID 2306); settings: P. falciparum 3D7 erythrocytic growth, LDH absorbance, 72 h; at 2 µM; active compounds read high
[5] = biological target: Calcium-dependent protein kinase 1 (Plasmodium falciparum (isolate 3D7)) (UniProt P62344); test: PfCDPK1 kinase inhibitors, biochemical, TCAMS library (AID 1159585; cut-off not given, nearly all actives have IC50 up to about 0.98 µM;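 further: inhibitors leave more ATP so luminescence rises with inhibition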); settings: recombinant PfCDPK1, Kinase-Glo ATP depletion luminescence
[6] = biological target: Plasmodium falciparum protein kinase 6 (PK6, PF3D7_1337100) (UniProt Q8IDW1); test: PfPK6 kinase inhibitors, biochemical, TCAMS library (AID 1159586); settings: recombinant PfPK6, Kinase-Glo ATP depletion luminescence
[7] = biological target: Protein kinase 7 (PK7), Plasmodium falciparum 3D7 (PF3D7_0213400) (UniProt Q7YTF7); test: inhibition of Plasmodium PK7 catalytic activity – biochemical, TCAMS antimalarial set, Kinase-Glo luminescence (AID 1159587); settings: recombinant PfPK7, Kinase-Glo ATP depletion luminescence
[8] = biological target: Calcium-dependent protein kinase 4 (Plasmodium falciparum (isolate 3D7)) (UniProt Q8IBS5); test: PfCDPK4 kinase inhibitors, biochemical, TCAMS library (AID 1159588; cut-off not given, nearly all actives have IC50 up to about 0.91 µM); settings: recombinant PfCDPK4, Kinase-Glo ATP depletion luminescence
Calcium-dependent protein kinase 4 (Plasmodium falciparum (isolate 3D7)), sequence (Q8IBS5 whole entry, looked up): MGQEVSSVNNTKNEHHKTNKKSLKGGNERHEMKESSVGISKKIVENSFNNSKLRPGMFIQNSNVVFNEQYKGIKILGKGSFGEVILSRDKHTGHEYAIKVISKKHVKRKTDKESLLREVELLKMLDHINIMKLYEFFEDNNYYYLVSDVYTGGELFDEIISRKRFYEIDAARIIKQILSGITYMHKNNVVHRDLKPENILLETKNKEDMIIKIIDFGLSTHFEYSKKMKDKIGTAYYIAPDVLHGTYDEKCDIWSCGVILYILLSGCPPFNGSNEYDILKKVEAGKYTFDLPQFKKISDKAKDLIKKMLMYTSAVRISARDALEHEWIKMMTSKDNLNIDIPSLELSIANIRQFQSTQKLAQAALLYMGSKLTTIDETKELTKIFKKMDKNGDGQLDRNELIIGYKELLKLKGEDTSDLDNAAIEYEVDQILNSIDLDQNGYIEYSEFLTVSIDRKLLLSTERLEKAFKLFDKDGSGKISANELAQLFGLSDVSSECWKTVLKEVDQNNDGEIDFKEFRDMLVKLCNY

L-lactate dehydrogenase (Plasmodium falciparum (isolate CDC / Honduras)), sequence (Q27743 whole entry, looked up): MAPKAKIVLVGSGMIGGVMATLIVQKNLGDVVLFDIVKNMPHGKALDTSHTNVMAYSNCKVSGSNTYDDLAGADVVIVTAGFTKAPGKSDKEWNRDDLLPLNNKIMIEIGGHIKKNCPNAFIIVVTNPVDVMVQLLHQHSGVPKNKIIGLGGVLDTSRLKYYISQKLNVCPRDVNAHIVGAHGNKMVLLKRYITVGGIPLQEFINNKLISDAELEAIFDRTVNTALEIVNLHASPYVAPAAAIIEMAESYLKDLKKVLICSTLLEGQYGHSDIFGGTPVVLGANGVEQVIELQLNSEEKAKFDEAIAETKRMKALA
Plasmodium falciparum protein kinase 6 (PK6, PF3D7_1337100), sequence (Q8IDW1 1-305): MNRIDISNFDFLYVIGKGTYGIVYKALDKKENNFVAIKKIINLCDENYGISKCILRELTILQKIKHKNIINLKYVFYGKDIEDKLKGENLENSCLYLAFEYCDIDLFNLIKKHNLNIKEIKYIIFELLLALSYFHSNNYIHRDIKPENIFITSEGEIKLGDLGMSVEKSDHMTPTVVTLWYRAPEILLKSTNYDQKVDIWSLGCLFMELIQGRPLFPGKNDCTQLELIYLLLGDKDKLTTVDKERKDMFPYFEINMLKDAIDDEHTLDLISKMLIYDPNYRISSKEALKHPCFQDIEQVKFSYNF
Protein kinase 7 (PK7), Plasmodium falciparum 3D7 (PF3D7_0213400), sequence (Q7YTF7 1-343): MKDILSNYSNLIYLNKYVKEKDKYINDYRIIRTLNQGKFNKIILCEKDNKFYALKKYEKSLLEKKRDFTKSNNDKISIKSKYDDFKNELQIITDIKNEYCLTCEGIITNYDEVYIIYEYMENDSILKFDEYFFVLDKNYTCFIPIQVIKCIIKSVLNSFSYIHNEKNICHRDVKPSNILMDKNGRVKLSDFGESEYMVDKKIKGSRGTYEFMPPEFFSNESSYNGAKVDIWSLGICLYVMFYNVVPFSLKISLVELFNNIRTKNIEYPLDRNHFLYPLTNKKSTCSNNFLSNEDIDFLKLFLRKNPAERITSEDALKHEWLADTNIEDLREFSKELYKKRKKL
Calcium-dependent protein kinase 1 (Plasmodium falciparum (isolate 3D7)), sequence (P62344 whole entry, looked up): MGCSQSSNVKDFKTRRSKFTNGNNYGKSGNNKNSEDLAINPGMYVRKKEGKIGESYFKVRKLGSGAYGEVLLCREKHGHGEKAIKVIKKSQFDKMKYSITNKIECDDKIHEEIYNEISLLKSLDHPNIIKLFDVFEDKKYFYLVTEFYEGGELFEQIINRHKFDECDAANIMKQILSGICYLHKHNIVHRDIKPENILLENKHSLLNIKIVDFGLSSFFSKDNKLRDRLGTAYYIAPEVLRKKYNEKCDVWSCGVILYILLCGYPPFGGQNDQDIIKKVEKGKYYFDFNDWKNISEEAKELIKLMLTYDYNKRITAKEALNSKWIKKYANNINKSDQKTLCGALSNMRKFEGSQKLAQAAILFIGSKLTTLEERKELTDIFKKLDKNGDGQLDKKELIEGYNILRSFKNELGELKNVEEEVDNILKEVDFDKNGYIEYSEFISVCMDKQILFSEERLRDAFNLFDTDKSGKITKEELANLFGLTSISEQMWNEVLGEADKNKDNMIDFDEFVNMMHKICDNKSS

Row | Structure (SMILES) | growth inhibition [1] | inhibition [2] | inhibition [3] [%] | growth inhibition [4] | outcome [5] | outcome [6] | outcome [7] | outcome [8]
1 | CC(C)NCc1ccc(-c2ccc(NC(=O)c3cccc(C#N)c3)cc2)cc1 | 77% (active) | 40% | -2 | 99% (active) | inactive | inactive | inactive | inactive
2 | COc1cc2nc(N3CCC(CNC(=O)c4ccc(-c5ccc(-c6noc(C)n6)cc5)cc4)CC3)nc(N)c2cc1OC | 100% (active) | 96% (active) | 1 | 98% (active) | inactive | inactive | inactive | inactive
3 | O=C(Nc1ccc2nc3n(c(=O)c2c1)CCCCC3)C(=O)N1CCC(Cc2ccccc2)CC1 | 70% (active) | 12% | 0 | 91% (active) | inactive | inactive | inactive | inactive
4 | CCCCCCCCCCS(=O)(=O)N[C@H](COCc1cccc(Oc2ccccc2)c1)COP(=O)(O)OC | -3% | -1% | -8 | 87% (active) | inactive | inactive | inactive | inactive
5 | CN(C)C(=O)CN1CCN(c2ncnc(N3CCc4c([nH]c5ccccc45)[C@@H]3c3ccc4c(c3)CCO4)n2)CC1 | 98% (active) | 12% | -1 | 99% (active) | inactive | inactive | inactive | inactive
6 | O=C(Nc1cccc(Cl)c1)c1cnc(N2CCN(c3ccncc3)CC2)c(Cl)c1 | 97% (active) | 54% (active) | 4 | 101% (active) | inactive | inactive | inactive | inactive
7 | Cc1cc(OCCCNc2nc(NCCc3ccc(O)cc3)nc(N3CCNCC3)n2)c(Cl)c(C)c1Cl | 8% | 54% (active) | 5 | 99% (active) | inactive | inactive | inactive | inactive
8 | COC(=O)c1ccc2nc(-c3ccc(/C=C/C(=O)NCc4ccc(Cl)c(Cl)c4)cc3)[nH]c2c1 | 3% | 13% | -3 | 81% (active) | inactive | inactive | inactive | inactive
9 | COc1ccc(-c2ccc([N+](=O)[O-])cc2C(=O)NCC(C)Oc2ccc(C(F)(F)F)cc2)cc1 (configuration not stated) | 81% (active) | 6% | 5 | 102% (active) | inactive | inactive | inactive | inactive
10 | c1ccc(COc2ccc(Nc3ncnc4cnc(-c5ccc(CN6CCCCC6)o5)cc34)cc2)cc1 | 13% | -14% | -5 | 90% (active) | inactive | inactive | inactive | inactive
11 | CC1(C)N=C(N)N=C(N)N1OCOc1cc(Cl)c(Cl)cc1Cl | 98% (active) | 66% (active) | -3 | 96% (active) | inactive | inactive | inactive | inactive
12 | CCc1ccc(NC(=O)C=NN=C(N)N)cc1 | 3% | 13% | -2 | 100% (active) | inactive | inactive | inactive | inactive
13 | CCOc1ccc2ccccc2c1CNCCCCCCNCc1c(OCC)ccc2ccccc12 | 89% (active) | 100% (active) | -2 | 100% (active) | inactive | inactive | inactive | inactive
14 | Cc1cc(F)ccc1-c1nc(N(C)CCN(C)C(=O)N(C)c2ccccc2)nc2c1ccc(=O)n2-c1c(F)cccc1F | 77% (active) | -1% | 2 | 87% (active) | inactive | inactive | inactive | inactive
15 | CC[C@H](NC(=O)c1c(CC2CCN(CC(C)=O)CC2)c(-c2ccccc2)nc2ccccc12)c1ccccc1 | 96% (active) | 7% | 3 | 97% (active) | inactive | inactive | inactive | inactive
16 | COc1ccc(NC(=O)/C=C/c2ccccc2Cl)cc1OCCN1CCC(Cc2cc3ccccc3[nH]2)CC1 | 8% | 56% (active) | 0 | 92% (active) | inactive | inactive | inactive | inactive
17 | CC(C)CNC(=O)CN1C(=O)C(c2ccccc2)(c2ccccc2)N=C1N | 46% | 15% | -1 | 94% (active) | inactive | inactive | inactive | inactive
18 | O=C(Nc1cccc(CN2CCCN(Cc3ccc(O)cc3)CC2)c1)c1ccc2ccccc2c1 | 78% (active) | 20% | 1 | 101% (active) | inactive | inactive | inactive | inactive
19 | CN(C)C(=O)CC(=O)NCc1cccc(Cl)c1 | 3% | 4% | 3 | 99% (active) | inactive | inactive | inactive | inactive
20 | O=[N+]([O-])c1cccc(CNC2CCN(Cc3ccc(-c4ccccc4)cc3)CC2)c1 | 96% (active) | 25% | 1 | 100% (active) | inactive | inactive | inactive | inactive

Row | Structure (SMILES) | growth inhibition [1] | inhibition [2] | inhibition [3] [%] | growth inhibition [4] | outcome [5] | outcome [6] | outcome [7] | outcome [8]
21 | CC(CN(C)C)C(=O)Nc1ccc(-c2ccc(-c3nc4ccc(C(F)(F)F)cc4[nH]3)cc2)cc1 (configuration not stated) | 93% (active) | 14% | 2 | 101% (active) | inactive | inactive | inactive | inactive
22 | O=C(Nc1ccc(N2CCC(Nc3ccccn3)CC2)cc1)c1cnc(Cl)c(Cl)c1 | 1% | 46% | 0 | 83% (active) | inactive | inactive | inactive | inactive
23 | COc1ccc(C(=O)Nc2ccc(Cl)cc2C(=O)Nc2ccncc2)cc1 | 29% | 7% | 1 | 91% (active) | inactive | inactive | inactive | inactive
24 | CCOC(=O)NCC(=O)Nc1cccc(-c2cccc(-c3nc4ccc(C(F)(F)F)cc4[nH]3)c2)c1 | 34% | 59% (active) | -2 | 91% (active) | inactive | inactive | inactive | inactive
25 | Fc1cccc(C=NNc2ccnc3ccccc23)c1 | 72% (active) | 3% | 7 | 103% (active) | inactive | inactive | inactive | inactive
26 | Oc1cc2c(cc1CN1CCN(Cc3ccc(Cl)s3)CC1)CCC2 | 76% (active) | 7% | -3 | 98% (active) | inactive | inactive | inactive | inactive
27 | CC(C)C[C@H](NC(=O)[C@H](Cc1ccccc1)N(C[C@H](Cc1ccccc1)NC(=O)OC(C)(C)C)C(=O)C(F)(F)F)C(=O)NC1CCN(Cc2ccccc2)CC1 | 82% (active) | 13% | -5 | 92% (active) | inactive | inactive | inactive | inactive
28 | O=C(/C=C/c1ccc(Cl)c(Cl)c1)NCCCCCCN1CCCN(C(=O)Nc2cccc(C(F)(F)F)c2)CC1 | 0% | 25% | -3 | 95% (active) | inactive | inactive | inactive | inactive
29 | O=C(/C=C/c1ccc(Cl)c(Cl)c1)NCCCCCN1CCC(NC(=O)NC2CCCCC2)CC1 | 44% | 22% | -1 | 96% (active) | inactive | inactive | inactive | inactive
30 | Cc1cc(OCCCN2CCN(CCN3CCOCC3)CC2)ccc1NC(=O)COc1ccc(Cl)cc1C(=O)c1cc(Cl)cc(C#N)c1 | 78% (active) | 30% | -3 | 99% (active) | inactive | inactive | inactive | inactive
31 | O=C(Nc1ccc(Br)cc1)N1CCC(n2c(-c3ccccc3)nc3cccnc32)CC1 | 86% (active) | 36% | 0 | 90% (active) | inactive | inactive | inactive | inactive
32 | N#Cc1cc(C(=O)c2cc(Cl)ccc2O)cn(-c2cccc(C(F)(F)F)c2)c1=O | 7% | -1% | -2 | 87% (active) | inactive | inactive | inactive | inactive
33 | O=C(NCc1cccc(F)c1)Nc1cccc(-c2cccc(-c3nc4ccc(C(F)(F)F)cc4[nH]3)c2)c1 | 32% | 55% (active) | -7 | 93% (active) | inactive | inactive | inactive | inactive
34 | c1cc(-c2ccc(CN3CCCC3)cc2)cc(-c2nc3ccccc3[nH]2)c1 | 52% (active) | 25% | 0 | 100% (active) | inactive | inactive | inactive | inactive
35 | COc1ccc2nc(C)cc(N/N=C/C=C/c3ccccc3)c2c1 | 100% (active) | 27% | 0 | 100% (active) | inactive | inactive | inactive | inactive
36 | CC(Oc1ccc(Cl)cc1)C(=O)Nc1cc(C(F)(F)F)ccc1N1CCOCC1 (configuration not stated) | 97% (active) | 14% | -6 | 97% (active) | inactive | inactive | inactive | inactive
37 | CCNC(C)(C)CN(Cc1ccc(-c2ccc(C(F)(F)F)cc2)cc1)C(=O)Cn1c(CCc2cccc(F)c2F)nc(=O)c2ccccc21 | 70% (active) | 47% | -7 | 97% (active) | inactive | inactive | inactive | inactive
38 | CCCNC(=O)c1cncc(-c2ccc(CNC(CC)c3ccccc3)cc2)c1 (configuration not stated) | 1% | 20% | 0 | 92% (active) | inactive | inactive | inactive | inactive
39 | CCN1CCC(N(Cc2ccc(-c3ccc(C(F)(F)F)cc3)cc2)C(=O)Cn2c(SCc3ccc(F)cc3)nc(=O)c3c2CCC3)CC1 | 96% (active) | 46% | 2 | 90% (active) | inactive | inactive | inactive | inactive
